# Bioassay records as filed in PubChem BioAssay.
# Only some compounds are listed: those with a hit (about 4.5% of all), similar ones and a draw of the others.
# Jurkat NFkB inh: inhibitors of the PMA/ionomycin-induced NF-kB reporter in Jurkat cells. AID 435003. actives 0.53% (n = 330,000). PMA/ionomycin-induced NF-kB luciferase reporter, luminescence. inhibition, % at 4 µM; in the data active = inhibition above about 50%
# aSyn UTR inh: MLPCN primary screen, SNCA 5' untranslated region | inhibition, % (tested at 7.5 µM) | AID 1813 | actives 0.82% (n = 300,000) | alpha-synuclein 5'UTR reporter, inhibitor activity; in the data active = inhibition above about 60%;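 note: H4 neuroglioblastoma cells stably carrying SNCA 5'UTR luciferase fusion; 0% = DMSO wells and 100% = positive control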
# 697 NFkB inh: lowers PMA/ionomycin-induced NF-kB signal in 697 B cells; 697 B-cell NF-kB luciferase reporter, 16 h; inhibition, % at 4 µM; actives 0.33% (n = 330,000); AID 435022; in the data active = inhibition above about 35%
# Mdm2 MdmX PPI: human Mdm2/MdmX binding inhibition; O15151+Q00987; SaOS-2 split-luciferase Mdm2/MdmX complementation, luminescence; inhibition, % at 8 µM; actives 3% (n = 330,000); AID 485346;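 active = inhibition of at least 50% at 8 µM in the primary screen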
# Gli-Sufu antag: blocks Gli-Sufu signaling in a luciferase reporter | AID 588413 | actives 0.74% (n = 340,000) | Sufu-KO-LIGHT fibroblasts, Gli luciferase reporter luminescence | inhibition, % at 5 µM;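 active = inhibition above about 55%, limit read from the data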;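 note: 0% = DMSO-treated cells and 100% = wells with medium but no cells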
# CSC inhib: cancer stem cell inhibition; AID 2717; actives 1.1% (n = 300,000); cancer stem cell-like cells viability, luminescence; inhibition, % at 7.5 µM; in the data active = inhibition above about 75%; tested in HMLE shEcad cells
# 697 NFkB conf: lowers PMA/ionomycin-induced NF-kB signal in 697 B cells | shares compounds with 697 NFkB inh | 697 B-cell NF-kB luciferase, 16 h | inhibition, % at 4 µM | actives 35% (n = 2,000) | AID 449746; in the data active = inhibition mostly above about 28%, no sharp cut-off; inactive = mostly below about 22%
# Active calls of the source: *; . = no result shown.
SMILES,Jurkat NFkB inh,aSyn UTR inh,697 NFkB inh,Mdm2 MdmX PPI,Gli-Sufu antag,CSC inhib,697 NFkB conf
CCc1nnc(NC(=O)CSc2nnc(COc3ccccc3)n2Cc2ccccc2)s1,-12.6,13.8,-5.7,-10.7,6.6,-17.2,.
CCc1ccc(-c2ccc(SCC(=O)Nc3nnc(C)s3)nn2)cc1,-78.4,-83.3,23.4,-50.2,-17.5,0.2,.
CCN(CC)S(=O)(=O)c1cccc(NC(=O)c2ccc(Sc3nncn3C)c([N+](=O)[O-])c2)c1,9.2,8.2,37.2*,38.3,-0.2,-15.9,11.9
N=c1ccn(Cc2c(Cl)cccc2Cl)cc1,41.6,12.6,46.6*,-10.2,5.3,8.5,56.9*
COc1ccc(C(=O)/C=C/NCc2ccc(F)cc2)cc1OC,-21.0,3.5,2.9,7.6,2.0,-2.0,.
O=C(N/N=C/c1cn(-c2ccccc2)nc1-c1cccs1)c1ccccc1F,-16.4,-17.5,-49.9,25.7,-14.4,52.5,.
CC1CCN(c2ccc([N+](=O)[O-])cn2)CC1,-34.6,-8.6,-16.2,-6.1,-18.8,3.5,.
CCOC(=O)C1CCN(c2ncnc3c2cnn3-c2ccc(OC)cc2)CC1,-4.1,.,47.1*,2.8,6.6,.,36.5*
CCN(CC)S(=O)(=O)c1ccc(C(=O)O)cc1,3.1,-13.3,16.0,19.5,-17.0,-15.2,.
O=[N+]([O-])c1ccccc1/C=N/Nc1nnc(-c2ccccc2)c(-c2ccccc2)n1,7.7,29.9,29.7,-7.4,3.5,-4.7,.
CCn1cc(NC(=O)CCl)c(C)n1,6.5,-103.6,26.6,33.6,.,3.4,.
CCn1c(=O)cc(SCC(=O)N2CCCCC2)c2ccccc21,23.6,17.9,58.4*,41.9,31.6,-12.0,42.5*
Cc1ccc(NC(=O)CCNS(=O)(=O)c2ccc3c(c2)oc(=O)n3C)cc1,16.4,-25.7,40.8*,6.0,0.9,-8.6,7.7
O=C(CSc1nc2ccccc2[nH]1)c1ccccc1F,-82.4,-162.2,-60.9,-81.6,15.2,2.9,.
CC(C)Cn1c(S(=O)(=O)O)nc2ccccc21,-2.6,-0.2,35.2*,24.2,-34.2,-7.1,-22.9
NC(=S)Nc1ncc(C(F)(F)F)cc1Cl,5.3,-2.4,47.3*,10.5,-4.2,-3.1,-4.7
COc1ccc(-n2ncc3c(N4CCC(C(N)=O)CC4)ncnc32)cc1,-70.1,-124.1,59.8*,-39.9,-86.9,-5.3,45.0*
CCOC(=O)N1CCN(C(=O)Nc2ccc3nc(C)c(C)nc3c2)CC1,-3.9,8.6,36.7*,16.5,2.9,1.1,7.5
O=C(NC1(C(F)(F)F)N=C2SCCN2C1=O)c1cccnc1 (stereo not drawn),-0.8,14.2,-12.3,-2.9,-4.0,3.8,.
Cc1nc([N+](=O)[O-])c(Sc2nc3ccc([N+](=O)[O-])cc3[nH]2)n1Cc1ccccc1,4.7,6.5,36.2*,26.9,-1.2,-6.8,29.7*
CC1CN(c2ccccc2)c2nc3c(c(=O)[nH]c(=O)n3C)n2C1 (stereo not drawn),19.1,38.6,10.4,-3.1,16.4,3.3,.
O=C(CNC(=O)c1cccc(OC(F)F)c1)OCC(=O)c1ccccc1,-9.3,21.7,35.0*,3.6,5.8,-7.9,4.2
NC(=O)C1CC(=O)N(CCc2ccc(F)cc2)C1 (stereo not drawn),-11.3,-4.2,-9.8,0.5,3.6,-4.3,.
N=C1C(c2nc3ccccc3s2)=C(O)CN1C1CCCCC1,-123.6,-47.9,-270.8,7.1,-40.6,1.0,-88.3
O=S(=O)(N(Cc1ccccc1)[C@H](CO)Cc1ccccc1)N(Cc1ccccc1)[C@H](CO)Cc1ccccc1,2.9,.,-21.7,36.2,6.5,.,.
SMILES,Jurkat NFkB inh,aSyn UTR inh,697 NFkB inh,Mdm2 MdmX PPI,Gli-Sufu antag,CSC inhib,697 NFkB conf
Cc1ccc(Nc2nc(N)nc(CN3CCCCCC3)n2)c(C)c1,4.6,3.6,-4.8,-2.3,1.4,-10.0,.
COC(=O)c1ccc(C(=O)OC)c(NC(=O)C2CC(=O)N(C3CCCC3)C2)c1 (stereo not drawn),.,.,.,.,1.3,.,.
Cc1cc(C)c[n+](-c2[nH]c(=O)sc2/C=N/N=C(\N)[S-])c1,8.6,8.4,5.2,2.2,-6.0,12.0,.
CCn1c(=O)cc(SCC(=O)N2CCN(C)CC2)c2ccccc21,-4.2,-6.2,41.9*,37.4,26.1,-11.2,34.4*
CC(=O)c1c(C(C)=O)c(C)n(-c2cccc([N+](=O)[O-])c2)c1C,24.3,8.6,36.1*,3.8,-2.1,6.9,12.2
CCc1cc2c(-c3ccccc3)cc(=O)oc2cc1OC(C)C(=O)NCC1CCC(C(=O)O)CC1 (stereo not drawn),-12.0,11.4,41.2*,11.2,0.0,-9.1,19.4
CCn1cc(Cl)c(C(=O)NNC(=O)CCn2ccc([N+](=O)[O-])n2)n1,-17.6,8.1,10.9,11.1,3.9,.,.
COC(=O)[C@@H](NC(=O)c1ccc2c(c1)S(=O)(=O)c1ccccc1C2=O)C(C)C,-12.1,20.0,2.6,14.5,26.3,.,.
COCCCNc1nc2cc(OC)c(OC)cc2c2nc(-c3ccccc3)nn12,-7.3,-4.3,37.2*,45.0,4.1,-6.3,13.9
COc1cc(-c2nc3ccccn3c2NCC2CCCO2)ccc1O (stereo not drawn),-3.6,-23.3,36.0*,28.4,4.0,-9.8,1.8
Cc1cc(Cl)ccc1OCC(=O)NNC(=O)CCOc1ccccc1,-9.5,.,3.8,26.3,-7.5,.,.
CC(=O)N1CCSc2ccc(S(=O)(=O)Nc3ccc(C)cc3)cc21,19.1,-3.4,-12.1,9.2,5.4,13.3,.
COC(=O)CNC(=O)C(NC(=O)OCc1ccccc1)C(C)C (stereo not drawn),-2.2,-4.9,-6.9,11.6,-2.8,-12.0,.
O=C(O)CCCC(=O)Nc1ccc(C(=O)NCc2cccnc2)cc1,-0.2,14.2,22.4,-43.6,-0.3,-0.8,.
CC(C)N1C(=O)S/C(=C/c2ccc3c(c2)n(C)c(=O)n3C)C1=O,-7.7,-50.6,47.1*,45.1,11.1,7.9,40.4*
Cn1c(=O)cc(SCC(=O)N2CCN(C3CCCCC3)CC2)c2ccccc21,-9.0,-15.1,37.9*,34.1,18.1,5.9,22.9
C=C1CCC[C@]2(C)C[C@H]3OC(=O)C(CNC(CC)CO)[C@H]3CC12 (stereo partly drawn),20.7,-37.3,9.4,42.1,12.5,17.2,.
COc1cc(-c2[nH]nc3c2C(c2ccco2)C(C#N)=C(N)O3)cc(OC)c1OC (stereo not drawn),17.3,10.6,56.9*,3.9,4.1,3.3,37.1*
COc1cccc(CNC(=S)Nc2cc(OC)ccc2OC)c1,3.7,6.0,-6.5,-17.7,5.7,-3.4,.
